Compounds with a hit are over-represented: about 15% of the library has one in this group of screens.
Pf growth 48h: Primary qHTS for delayed death inhibitors of the malarial parasite plastid, 48 hour incubation. P. falciparum luciferase growth in erythrocytes, 48 h. Potency, µM (series often up to 28.7 µM), for the others: at the top dose activity change, negative = inhibition, hits mostly inhibitors. 5.9% of 310,000 active. AID 504832, 2011; note: potency is the fitted concentration of half-maximal effect; % is set by controls: 0 for no effect and ±100 for the full control effect
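First compound was added to culture medium, then infected red cells at 0.1% parasitemia and 2% hematocrit (final). After incubation at 37 C under 5% CO2, luciferase detection reagent was dispensed and light output recorded.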
SARS PLP yeast: qHTS of Yeast-based Assay for SARS-CoV PLP. Potency, µM (top dose mostly 32.9 µM), for inactives: at the highest dose activity, positive = growth rescue, most hits filed as activators. S. cerevisiae expressing SARS-CoV PLpro, growth rescue. 0.19% of 330,000 active; calls by dose curve; note: potency is the fitted concentration of half-maximal effect; 0% is about no effect; nearly all actives have a fitted effect of over 55% in size
HCMV inh: qHTS Assay for inhibitors of the human cytomegalovirus (HCMV); 4.5% of 410,000 active; HFF cells, HCMV-luciferase reporter, 72 h; stronger effect = lower value; activity change, negative = inhibition, % at 57.5 µM; in the data active = activity change below about -60%; inconclusive = no clear call, values can overlap the other calls; inactive = above about -39%; note: % is set by controls: 0 for no effect and ±100 for the full control effect
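Two compound doses tested in HFFs infected with HCMV-luciferase, MOI 1 PFU/cell, 72 h at 37C. Lysate luminescence read with OneGlo; data normalized against buffer-only and 10uM Salinomycin inhibitor controls.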
Pf growth 96h: Primary qHTS for delayed death inhibitors of the malarial parasite plastid, 96 hour incubation. 6.9% of 320,000 active. Potency, µM (titrated, usually from 28.7 µM), inactives show top-dose activity change, negative = inhibition, most hits filed as inhibitors. AID 504834, 2011. P. falciparum luciferase reporter growth, 96 h; note: potency is the fitted concentration of half-maximal effect; % is set by controls: 0 for no effect and ±100 for the full control effect
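Plates of compound plus infected erythrocytes (2% hematocrit, 0.05% parasitemia final) incubate 96 hours, 37 C, 5% CO2. Detection reagent added; reduced luminescence from the parasites' luciferase reporter flags inhibition.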
HCV inh: qHTS Assay for Inhibitors of Hepatitis C Virus (HCV); AID 651820, 2012; Potency, µM (titrated, usually from 41.8 µM), for the others: top-dose activity change, negative = inhibition, hits mostly inhibitors; 3.4% of 340,000 active; Huh7.5.1 HCVcc-Cre infection, luciferase reporter, 44 h; note: potency is the fitted concentration of half-maximal effect; % is set by controls: 0 for no effect and ±100 for the full control effect
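Antiviral activity was scored by luciferase reporter output from cells infected with HCVcc-Cre (~0.5 moi) in presence of compound, 44 h infection period, cells seeded 1,000/well 4 h prior.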
Sm TGR inh: qHTS Assay for the Inhibitors of Schistosoma Mansoni Peroxiredoxins; Schistosoma mansoni thioredoxin glutathione reductase (TGR), Q962Y6; purified TGR, DTNB reduction, TNB absorbance 405 nm; Potency, µM (doses to about 114 µM), for the others: at the highest dose activity change, negative = inhibition, actives largely listed as inhibitors; 3% of 360,000 active; note: potency is the fitted concentration of half-maximal effect; % is set by controls: 0 for no effect and ±100 for the full control effect; nearly all actives have a fitted effect of over 60% in size
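Kinetic colorimetric format: TGR-catalysed, NADPH-driven DTNB reduction monitored via TNB absorbance. Enzyme dispensed at 20 nM; compound exposure 15 min at room temperature before reaction start.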
* hit, by the source's call; ? = inconclusive; . = not tested or not shown; + = active, no number; ! = a repeat was not active; [ ] = dose if it differs, or a comment. Unless noted, calls come from the whole dose curve; as a rule, active = well fitted curve in the direction sought with a large enough effect; inconclusive = small, poorly fitted or top-dose-only effect, or another doubt; inactive = no such curve, though single readings can be large; an effect the other way counts as inactive or inconclusive.

SMILES | Pf growth 48h | SARS PLP yeast | HCMV inh | Pf growth 96h | HCV inh | Sm TGR inh
Cc1cc(OCC(=O)NNC(=O)c2ccncc2)cc(C)c1Cl | ? | 5% | -13 | 10µM* | 4% | 4%
O=C(OCC(=O)c1c[nH]c2ccccc12)c1ccco1 | 19% | -7% | 87 | 5.2µM* | 4% | -14%
C=CCn1c(O)c(N=NC(=S)Nc2ccc(OC)c(Cl)c2)c2ccccc21 | 3.7µM* | -20% | ? | -19% | ? | 0%
Cc1cccc(C(=O)Nc2cc(-c3ccccc3F)nn2-c2ccccc2)c1 | . | . | -12 | . | . | 2%
O=C(CSc1ncc(-c2ccccc2)[nH]1)Nc1cccc(Br)c1 | . | . | -66* | . | . | 6%
CCOC(=O)c1cc(-c2ccc(OC)cc2)nc2c1c(C)nn2CCC#N | 5.2µM* | -8% | -35 | . | ? | -10%
COc1ccccc1C(=O)Nc1c(C(=O)N(CCN(C)C)Cc2ccco2)oc2ccccc12 | ? | 1% | -82*! | 10µM* | ? | -4%
COc1cccc(C(=O)N2CCN(Cc3ccccc3Br)CC2)c1 | 25% | 3% | 2 | ? | 10% | 1%
Cc1cc2oc(=O)c(CC(=O)NCCCO)c(C)c2c2occ(C(C)(C)C)c12 | -1%[0.00184 µM] | 1% | ? | 10% | -11% | -2%
CC(C)CN(CCCNC(=O)c1cc(=O)[nH]c2ccc(S(=O)(=O)N3CCCCCC3)cc12)CC(C)C | . | . | 9 | . | . | -2%
COc1ccc(N2CCN(C(c3cccs3)C(C)NS(=O)(=O)c3ccccc3)CC2)cc1 (stereo unspecified) | 13µM* | -6% | 4 | ? | ? | -9%
CCCn1cc2c(c1-c1ccc(C)cc1)c(=O)n(C)c(=O)n2C | -5% | 0% | 23 | 3% | -23% | 0%
CCN(CCNC(=O)Nc1ccc(Cl)cc1)c1ccccc1 | ? | . | -21 | 189% | 14µM* | 6%
C[C@@H]1CN([C@@H](C)CO)C(=O)CCCn2cc(nn2)CO[C@H]1CN(C)C(=O)Nc1cccc(C(F)(F)F)c1 | . | . | -13 | . | . | .
O=C(Nc1ccc(F)cc1F)c1cccn1-c1ncc(C(F)(F)F)cc1Cl | ? | -2% | 1 | ? | 3% | -14%
CCOC(=O)C1CCCN(C(=O)c2ccc(NC(=O)c3nsc4ccccc34)cc2)C1 (stereo unspecified) | . | . | 69 | . | . | -1%
COc1ccc2c(=O)c3c(=O)n(Cc4ccco4)c(-c4ccco4)nc3oc2c1 | -8% | -2% | 1 | . | -28% | 40µM*
CCOc1ccccc1NC(=O)c1cc2c(=O)n(Cc3cccnc3)ccc2nc1C | . | . | 2 | . | . | -1%
COc1ccc(NC(=S)N/N=C2\CC(C)(C)Oc3ccc(O)cc32)cc1 | ? | ? | -24 | -2% | ? | 0%
CCOc1ccccc1CNC(=O)Cn1ccc2cc(S(=O)(=O)N3CCCC3)ccc21 | ? | 1% | 6 | 13µM* | ? | 1%
COc1ccc(C(=O)NCc2c(C)nn(Cc3ccccc3)c2C)cc1S(=O)(=O)N1CCOCC1 | ? | 4% | -101* | ? | ? | -12%
COc1ccc(Cl)cc1NC(=O)CN(C)C(C)C(=O)NCC1CCCCC1 (stereo unspecified) | -18% | 1% | -31 | ? | -24% | 5%
COc1cc(/C=N/NC(=O)CCC(=O)NC2CCCCC2)ccc1C | 4% | -1% | -5 | 25% | 0% | -3%
CC[n+]1c(SC)ccc2cc(OC)ccc21 | 0.74µM* | 2% | -8 | -2% | 4% | -8%
CCOC(=O)c1nn(-c2ccc(OCC)cc2)c2nc(-c3cccc(OC)c3)c(C#N)c(=O)n12 | 12% | 1% | -19 | ? | -19% | 8%
SMILES | Pf growth 48h | SARS PLP yeast | HCMV inh | Pf growth 96h | HCV inh | Sm TGR inh
Cc1cc(O)cc2c1C(c1ccc(F)cc1)CC1(CC(C)(C)NC(=S)N1)O2 (stereo unspecified) | ? | -1% | . | 30% | 22µM* | 40%
CC(Oc1ccc(Br)cc1)C(=O)NCC(c1cccs1)N1CCOCC1 (stereo unspecified) | ? | . | -26 | 0% | 3% | -5%
CCCCNC(=O)N(O)C1N(/N=C/c2ccco2)C(=S)SC1(C)C (stereo unspecified) | ? | -2% | 10 | ? | -20% | 28µM*
Cc1sc2ncnc(NCC3COc4ccccc4O3)c2c1C (stereo unspecified) | 11% | ? | -79* | ? | ? | 1%
N#Cc1c(Nc2ccccc2Cl)s[nH]c1=O | ? | -2% | -87* | -18% | 18% | -5%
CNS(=O)(=O)c1cnccc1N1CCN(c2cccc(C(F)(F)F)c2)CC1 | ? | -2% | -27 | 15µM* | 0% | 2%
Cc1ccc(-c2ccc(=O)n(Cc3cc(C)ccc3C)n2)cc1 | ? | -1% | ? | -3% | 0% | 14%
CC(=O)Nc1cc(-c2ccncc2)cn2c(-c3ccccc3)cnc12 | . | . | 3 | . | . | .
COc1ccc(C(CNC(=O)c2oc3ccc(Br)cc3c2C)N2CCCCC2)cc1 (stereo unspecified) | ? | 2% | -33 | -103% | 13µM* | 4%
O=S(=O)(NCc1ccc(F)cc1)c1cccc(S(=O)(=O)N2CCOCC2)c1 | . | 4% | 1 | -21% | 20% | -2%
CC(C)CNC(=O)COc1ccc(Sc2ccc(OCC(=O)NCC(C)C)cc2)cc1 | ? | -15% | ? | ? | ? | 2%
CCCCC(=O)N1CCc2cc(OC)c(OC)cc2C1COc1ccc(C(=O)OCC)cc1 (stereo unspecified) | . | . | 11 | . | . | 2%
Cc1ccc(S(=O)(=O)Oc2ccc(C3C4=C(CCCC4=O)N(CCC(=O)O)C4=C3C(=O)CCC4)cc2Cl)cc1 | 3.3µM* | -5% | 24 | 3.3µM* | 13% | 0%
O=C(CN1C(=O)COc2ccc(S(=O)(=O)NC3CCCC3)cc21)NCc1ccccc1Cl | . | . | 3 | . | . | 1%
O=C(CNc1cc(S(=O)(=O)N2CCCC2)ccc1OCC(F)(F)F)Nc1ccc(SC(F)F)cc1 | ? | -2% | -63* | ? | ? | 4%
CCC(=O)Nc1cccc2cccnc12 | 7% | 1% | 8 | 18% | 6% | .
COc1nc(NCC(C)C)nc(Oc2ccc(OCc3ccccc3)nn2)n1 | 0.37µM* | 10% | 2 | 3% | -9% | 0%
